According to the supplement of paper PMC9446081:
± gives the standard deviation of the averaged measurements.

Key:
Assay in all cases: relative enzymatic activity vs untreated control (fraction); higher = less inhibition
Conditions in all cases: 100 µM; incubation time: 2 h at 37 C
DNA gyrase = test system: DNA gyrase
Procedure: (§1)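 In vitro enzymatic inhibition assays (ProFoldin kits) for 12 purified essential E. coli enzymes or complexes, each treated with 218 active antibacterial compounds at 100 µM for 2 h at 37°C. Read-outs were fluorescence or absorbance (phosphate detection, dye binding), converted to activity via standard curves and expressed relative to untreated DMSO controls.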

DNA helicase = DNA helicase (UniProt P0ACB1)
Sequence of DNA helicase (P0ACB1 whole entry): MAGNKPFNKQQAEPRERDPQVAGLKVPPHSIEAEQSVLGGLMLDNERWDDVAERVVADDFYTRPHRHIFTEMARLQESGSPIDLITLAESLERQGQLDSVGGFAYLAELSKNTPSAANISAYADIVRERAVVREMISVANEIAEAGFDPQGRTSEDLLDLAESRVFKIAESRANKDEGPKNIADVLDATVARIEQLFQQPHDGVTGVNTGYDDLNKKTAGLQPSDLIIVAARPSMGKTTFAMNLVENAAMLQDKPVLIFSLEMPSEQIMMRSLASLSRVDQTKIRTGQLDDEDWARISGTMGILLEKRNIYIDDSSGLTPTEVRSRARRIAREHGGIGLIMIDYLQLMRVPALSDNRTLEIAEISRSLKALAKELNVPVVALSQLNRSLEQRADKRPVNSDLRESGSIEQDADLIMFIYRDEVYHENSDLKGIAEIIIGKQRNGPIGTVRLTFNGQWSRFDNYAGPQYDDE
Procedure: as §1

DNA ligase = DNA ligase (UniProt B1XA82)
Sequence of DNA ligase (B1XA82 whole entry): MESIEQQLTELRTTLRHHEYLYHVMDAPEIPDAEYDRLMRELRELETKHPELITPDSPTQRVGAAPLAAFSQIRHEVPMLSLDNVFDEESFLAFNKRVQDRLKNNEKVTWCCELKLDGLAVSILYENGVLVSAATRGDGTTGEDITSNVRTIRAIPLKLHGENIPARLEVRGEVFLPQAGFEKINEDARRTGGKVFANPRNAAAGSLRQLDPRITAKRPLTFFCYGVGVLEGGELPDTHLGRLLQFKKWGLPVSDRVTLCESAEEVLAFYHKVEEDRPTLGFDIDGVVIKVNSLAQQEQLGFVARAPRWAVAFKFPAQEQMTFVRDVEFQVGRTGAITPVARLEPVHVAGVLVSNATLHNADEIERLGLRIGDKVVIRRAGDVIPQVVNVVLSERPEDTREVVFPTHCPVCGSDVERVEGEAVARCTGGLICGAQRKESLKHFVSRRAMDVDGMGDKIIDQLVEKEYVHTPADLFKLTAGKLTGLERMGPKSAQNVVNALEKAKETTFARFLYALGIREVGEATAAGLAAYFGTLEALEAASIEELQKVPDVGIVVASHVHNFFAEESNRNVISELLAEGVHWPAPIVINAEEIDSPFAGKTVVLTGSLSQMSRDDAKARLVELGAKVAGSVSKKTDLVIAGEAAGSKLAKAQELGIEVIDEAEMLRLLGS
Procedure: as §1

DNA polymerase = DNA polymerase (UniProt P10443)
Sequence of DNA polymerase (P10443 whole entry): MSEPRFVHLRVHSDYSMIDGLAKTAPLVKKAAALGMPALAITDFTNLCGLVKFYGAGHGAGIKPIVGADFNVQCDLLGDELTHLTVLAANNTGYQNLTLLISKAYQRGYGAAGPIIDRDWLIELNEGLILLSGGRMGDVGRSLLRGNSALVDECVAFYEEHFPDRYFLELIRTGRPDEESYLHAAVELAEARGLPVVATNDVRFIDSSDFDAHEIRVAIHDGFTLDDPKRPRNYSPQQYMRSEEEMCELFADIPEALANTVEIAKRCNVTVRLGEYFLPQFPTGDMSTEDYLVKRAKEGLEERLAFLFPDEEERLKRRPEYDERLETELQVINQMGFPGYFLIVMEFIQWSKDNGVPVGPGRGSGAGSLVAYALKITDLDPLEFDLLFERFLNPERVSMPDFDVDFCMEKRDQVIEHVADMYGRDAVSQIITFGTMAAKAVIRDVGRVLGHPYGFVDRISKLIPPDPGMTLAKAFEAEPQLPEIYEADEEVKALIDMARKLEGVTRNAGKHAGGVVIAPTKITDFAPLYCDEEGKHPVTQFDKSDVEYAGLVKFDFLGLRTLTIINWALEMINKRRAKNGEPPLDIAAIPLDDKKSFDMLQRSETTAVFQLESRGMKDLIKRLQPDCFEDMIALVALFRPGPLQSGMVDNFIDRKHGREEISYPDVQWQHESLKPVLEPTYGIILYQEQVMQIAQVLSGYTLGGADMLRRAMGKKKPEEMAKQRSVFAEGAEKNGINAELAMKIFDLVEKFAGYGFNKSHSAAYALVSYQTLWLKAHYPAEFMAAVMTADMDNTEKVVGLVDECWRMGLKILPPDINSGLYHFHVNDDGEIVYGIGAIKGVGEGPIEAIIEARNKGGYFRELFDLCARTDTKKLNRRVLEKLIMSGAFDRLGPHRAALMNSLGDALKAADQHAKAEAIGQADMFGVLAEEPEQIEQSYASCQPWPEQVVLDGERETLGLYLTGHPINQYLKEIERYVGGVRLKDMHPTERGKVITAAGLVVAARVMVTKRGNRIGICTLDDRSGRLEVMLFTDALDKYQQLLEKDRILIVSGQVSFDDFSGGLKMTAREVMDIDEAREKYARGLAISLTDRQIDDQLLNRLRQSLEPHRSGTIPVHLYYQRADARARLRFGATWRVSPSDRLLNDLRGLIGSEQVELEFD
Procedure: as §1

DNA primase = DNA primase (UniProt P0ABS7)
Sequence of DNA primase (P0ABS7 whole entry): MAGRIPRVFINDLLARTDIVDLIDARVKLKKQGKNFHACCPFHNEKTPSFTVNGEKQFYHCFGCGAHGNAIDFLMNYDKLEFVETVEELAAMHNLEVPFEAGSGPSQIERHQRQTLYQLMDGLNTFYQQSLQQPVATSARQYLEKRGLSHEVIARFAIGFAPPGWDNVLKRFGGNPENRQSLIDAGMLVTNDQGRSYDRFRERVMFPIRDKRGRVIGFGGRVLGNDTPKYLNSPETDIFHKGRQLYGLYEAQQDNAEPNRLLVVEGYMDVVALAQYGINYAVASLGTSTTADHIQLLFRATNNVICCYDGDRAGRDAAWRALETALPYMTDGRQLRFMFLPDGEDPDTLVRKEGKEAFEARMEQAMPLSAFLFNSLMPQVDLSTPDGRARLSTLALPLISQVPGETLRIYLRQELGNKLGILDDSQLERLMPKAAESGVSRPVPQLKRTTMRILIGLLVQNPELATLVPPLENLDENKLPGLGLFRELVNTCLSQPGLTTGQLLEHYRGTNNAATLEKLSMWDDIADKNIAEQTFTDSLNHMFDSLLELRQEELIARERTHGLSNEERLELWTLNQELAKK
Procedure: as §1

GlmU = GlmU (UniProt A7ZTU1)
Sequence of GlmU (A7ZTU1 whole entry, looked up): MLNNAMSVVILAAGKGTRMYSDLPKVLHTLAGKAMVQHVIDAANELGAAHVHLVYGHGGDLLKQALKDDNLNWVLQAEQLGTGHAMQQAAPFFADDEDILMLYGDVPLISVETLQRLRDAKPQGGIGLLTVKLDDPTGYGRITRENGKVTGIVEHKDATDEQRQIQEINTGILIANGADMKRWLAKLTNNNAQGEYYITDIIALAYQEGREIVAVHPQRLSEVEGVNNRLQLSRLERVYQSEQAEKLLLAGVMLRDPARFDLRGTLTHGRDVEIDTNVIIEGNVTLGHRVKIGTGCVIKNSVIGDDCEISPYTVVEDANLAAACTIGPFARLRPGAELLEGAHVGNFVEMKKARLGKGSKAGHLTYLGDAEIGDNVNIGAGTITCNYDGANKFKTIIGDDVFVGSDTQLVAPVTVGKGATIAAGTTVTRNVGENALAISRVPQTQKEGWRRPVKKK
Procedure: as §1

Guanlyate kinase = Guanlyate kinase (UniProt Q0TBG1)
Sequence of Guanlyate kinase (Q0TBG1 whole entry): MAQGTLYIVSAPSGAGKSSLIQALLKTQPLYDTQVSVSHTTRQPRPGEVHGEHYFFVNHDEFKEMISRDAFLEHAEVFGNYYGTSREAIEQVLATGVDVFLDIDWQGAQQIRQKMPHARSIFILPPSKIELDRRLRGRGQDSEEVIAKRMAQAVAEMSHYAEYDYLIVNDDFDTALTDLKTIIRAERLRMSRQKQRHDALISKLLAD
Procedure: as §1

MurA = MurA (UniProt Q3YX52)
Sequence of MurA (Q3YX52 whole entry): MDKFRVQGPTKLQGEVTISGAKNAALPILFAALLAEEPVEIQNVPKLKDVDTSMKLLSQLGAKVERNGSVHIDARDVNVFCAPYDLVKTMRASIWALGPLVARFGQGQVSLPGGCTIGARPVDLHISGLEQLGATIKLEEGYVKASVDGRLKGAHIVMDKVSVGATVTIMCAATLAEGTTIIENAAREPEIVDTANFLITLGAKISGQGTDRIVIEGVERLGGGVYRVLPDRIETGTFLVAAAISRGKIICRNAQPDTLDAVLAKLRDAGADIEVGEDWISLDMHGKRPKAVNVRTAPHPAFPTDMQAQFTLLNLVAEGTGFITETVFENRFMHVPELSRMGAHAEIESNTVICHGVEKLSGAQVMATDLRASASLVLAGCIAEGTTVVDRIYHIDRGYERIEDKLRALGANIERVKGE
Procedure: as §1

RNA polymerase = test system: RNA polymerase
Procedure: as §1

Structure (SMILES)	relative enzymatic activity (DNA gyrase)	relative enzymatic activity (DNA helicase)	relative enzymatic activity (DNA ligase)	relative enzymatic activity (DNA polymerase)	relative enzymatic activity (DNA primase)	relative enzymatic activity (GlmU)	relative enzymatic activity (Guanlyate kinase)	relative enzymatic activity (MurA)	relative enzymatic activity (RNA polymerase)
CN1C(=O)[C@]23CC4=CC=C[C@H](O)[C@H]4N2C(=O)[C@@]1(CO)SS3	0.669 ± 0.11	0.55 ± 0.14	1.06 ± 0.038	0.477 ± 0.68	0.859 ± 0.019	0.992 ± 0.012	0.947 ± 0.12	0.309 ± 0.13	0.838 ± 0.12
O=[N+]([O-])c1ccc(N(CCO)CCO)c2c1no[n+]2[O-]	1.22 ± 0.18	0.793 ± 0.094	1.49 ± 0.15	0.69 ± 0.21	0.559 ± 0.099	0.935 ± 0.067	0.448 ± 0.049	0.106 ± 0.026	0.679 ± 0.032
O=C1C=C2C(=CCOC2O)O1 (stereo unspecified)	0.0893 ± 0.13	0.409 ± 0.021	1.08 ± 0.17	0.547 ± 0.19	0.632 ± 0.14	0.811 ± 0.21	1.09 ± 0.049	0.0624 ± 0.018	0.56 ± 0.17
Cc1c(N)nc([C@H](CC(N)=O)NC[C@@H](N)C(N)=O)nc1C(=O)N[C@H](C(=O)N[C@@H](C)[C@H](O)[C@@H](C)C(=O)N[C@@H](C(=O)NCCc1nc(-c2nc(C(=O)NCCC[S+](C)C)cs2)cs1)[C@@H](C)O)[C@@H](O[C@H]1O[C@H](CO)[C@H](O)[C@@H](O)[C@H]1O[C@H]1O[C@H](CO)[C@@H](O)[C@H](OC(N)=O)[C@@H]1O)c1c[nH]cn1	0.0451 ± 0.064	0.749 ± 0.38	1.26 ± 0.078	0.485 ± 0.028	0.878 ± 0.06	0.998 ± 0.07	0.96 ± 0.12	0.863 ± 0.16	0.866 ± 0.032
CCCCCCCCCCCCCCCC[n+]1ccccc1.[Cl-]	1.22 ± 0.054	0.0141 ± 0.0023	0.581 ± 0.2	0.0538 ± 0.0068	0.3763 ± 0.00042	0.16 ± 0.039	0.2 ± 0.092	0.0629 ± 0.0016	0.2601 ± 0.0012
CCCCCCCCCCCCCCCC[N+](C)(C)C.[Br-]	1.21 ± 0.19	0.026 ± 0.0026	0.171 ± 0.036	0.0569 ± 0.0052	0.371 ± 0.042	0.235 ± 0.047	0.6144 ± 0.0056	0.0751 ± 0.018	0.162 ± 0.021
CN[C@H]1C[C@@H](N)[C@H](O)[C@@H](O[C@@H]2O[C@H](CO)[C@H](O)[C@@H]3O[C@@]4(O[C@H]23)O[C@H]([C@@H](N)CO)[C@H](O)[C@H](O)[C@H]4O)[C@@H]1O	0.984 ± 0.14	0.571 ± 0.16	0.95 ± 0.14	1.19 ± 0.24	0.883 ± 0.02	1.029 ± 0.0074	0.933 ± 0.098	0.86 ± 0.2	0.8209 ± 0.0048
[O-][n+]1ccccc1[S][Zn][S]c1cccc[n+]1[O-]	0.849 ± 0.41	0.647 ± 0.14	1.08 ± 0.083	1.1 ± 0.13	0.788 ± 0.27	1.03 ± 0.0055	1.06 ± 0.052	0.109 ± 0.033	0.954 ± 0.052
CN(C)[C@@H]1C(=O)C(C(N)=O)=C(O)[C@@]2(O)C(O)=C3C(=O)c4c(O)cccc4[C@](C)(O)[C@H]3C[C@@H]12	1.15 ± 0.25	0.475 ± 0.031	1.06 ± 0.1	1.11 ± 0.24	0.753 ± 0.025	1.05 ± 0.084	0.836 ± 0.089	0.144 ± 0.0081	0.809 ± 0.1
Cc1nc2c(=O)n(C)c(=O)nc-2n(C)n1	0.498 ± 0.2	0.6 ± 0.18	0.827 ± 0.053	1.04 ± 0.11	0.8 ± 0.023	0.927 ± 0.071	0.881 ± 0.045	0.131 ± 0.035	0.925 ± 0.15
CCn1cc(C(=O)[O-])c(=O)c2cc3c(cc21)OCO3.[K+]	0.128 ± 0.074	0.576 ± 0.11	1.21 ± 0.081	1.08 ± 0.18	0.826 ± 0.033	0.959 ± 0.029	0.892 ± 0.14	0.798 ± 0.13	0.7827 ± 0.0058
Oc1cc(Cl)ccc1Oc1ccc(Cl)cc1Cl	1.04 ± 0.057	0.187 ± 0.1	0.856 ± 0.26	0.495 ± 0.69	0.839 ± 0.013	1.113 ± 0.0014	1 ± 0.059	0.846 ± 0.081	0.935 ± 0.17
CN(C)[C@@H]1C(=O)[C@@H](C(N)=O)C(=O)[C@@]2(O)C(=O)[C@H]3C(=O)c4c(O)ccc(Cl)c4[C@@](C)(O)[C@H]3C[C@@H]12	0.69 ± 0.15	0.484 ± 0.12	0.931 ± 0.077	0.474 ± 0.67	0.778 ± 0.016	1.01 ± 0.018	0.879 ± 0.079	0.617 ± 0.21	0.739 ± 0.086
CC(=O)[O][Hg][c]1ccccc1	0.0283 ± 0.04	0.415 ± 0.038	1.16 ± 0.04	0.285 ± 0.017	0.749 ± 0.28	0.987 ± 0.21	3.32 ± 0.43	0.474 ± 0.35	0.462 ± 0.044
CN(C)[C@@H]1C(=O)[C@H](C(N)=O)C(=O)[C@@]2(O)C(=O)[C@@H]3C(=O)c4c(O)cccc4[C@@](C)(O)[C@H]3C[C@@H]12	0.891 ± 0.31	0.615 ± 0.21	0.943 ± 0.033	0.874 ± 0.1	0.801 ± 0.02	1.03 ± 0.011	0.846 ± 0.13	0.379 ± 0.13	0.7359 ± 0.0054
CNC1C(O)C(OC2C(N)CC(N)C(OC3OC(C(C)O)C(O)C(O)C3N)C2O)OCC1(C)O (stereo unspecified)	1.19 ± 0.12	0.447 ± 0.021	1 ± 0.031	1.37 ± 0.52	0.749 ± 0.25	0.973 ± 0.059	0.936 ± 0.045	0.77 ± 0.12	0.879 ± 0.05
C[CH2][Hg][S]c1ccccc1C(=O)[O-].[Na+]	0.069 ± 0.018	0.749 ± 0.37	1.12 ± 0.031	0.94 ± 0.3	0.649 ± 0.14	1.07 ± 0.093	1.03 ± 0.11	0.212 ± 0.01	0.959 ± 0.048
Cn1ncnc2c(=O)n(C)c(=O)nc1-2	0.373 ± 0.21	0.533 ± 0.13	1.08 ± 0.28	0.994 ± 0.056	0.758 ± 0.047	0.966 ± 0.021	0.88 ± 0.059	0.129 ± 0.027	0.587 ± 0.6
Cc1c(N)nc([C@H](CC(N)=O)NC[C@@H](N)C(N)=O)nc1C(=O)N[C@H](C(=O)N[C@@H](C)[C@H](O)[C@@H](C)C(=O)N[C@@H](C(=O)NCCc1nc(-c2nc(C(=O)NCCC[S+](C)C)cs2)cs1)[C@@H](C)O)[C@@H](O[C@H]1O[C@H](CO)[C@H](O)[C@@H](O)[C@H]1O[C@H]1O[C@H](CO)[C@@H](O)[C@H](OC(N)=O)[C@@H]1O)c1cnc[nH]1	0.0494 ± 0.07	0.504 ± 0.71	1.121 ± 0.005	0.911 ± 0.2	0.801 ± 0.0016	1.06 ± 0.057	1.03 ± 0.061	0.787 ± 0.087	0.875 ± 0.077
O=S(=O)(O)O.Oc1cccc2cccnc12	0.857 ± 0.31	0.653 ± 0.14	1.05 ± 0.1	1.34 ± 0.49	0.441 ± 0.18	0.987 ± 0.048	0.981 ± 0.14	0.768 ± 0.011	0.862 ± 0.094
O=[N+]([O-])C(Br)(CO)CO	0.108 ± 0.15	0.618 ± 0.27	0.897 ± 0.11	0.327 ± 0.015	0.596 ± 0.031	0.198 ± 0.059	0.943 ± 0.084	0.0632 ± 0.019	0.348 ± 0.045
CCCCCCCCCCCCCCCC[n+]1ccccc1	1.17 ± 0.056	0.0233 ± 0.0026	0.134 ± 0.0094	0.0267 ± 0.011	0.341 ± 0.023	0.19333 ± 8.8e-05	0.0415 ± 0.016	0.0717 ± 0.02	0.617 ± 0.64
COP(=S)(OC)Oc1cc(Cl)c(Cl)cc1Cl	1.01 ± 0.21	0.105 ± 0.011	0.991 ± 0.28	1.39 ± 0.45	0.737 ± 0.2	1.09 ± 0.043	1.07 ± 0.027	0.585 ± 0.13	0.851 ± 0.025
CC(=O)Oc1ccc(Cl)c2cccnc12	0.756 ± 0.36	0.577 ± 0.29	0.965 ± 0.18	1.09 ± 0.17	0.8364 ± 0.0049	0.987 ± 0.052	0.892 ± 0.12	0.873 ± 0.19	0.7397 ± 0.0065
